Bioassay records as filed in PubChem BioAssay.
C diff HTS: blocks growth of Clostridium difficile | Clostridium difficile clinical isolate growth, OD600, 24 h; active compounds read low | growth activity, negative = inhibition, % at 16 µg/mL (by protocol) | hit rate 0.25% among 86,000 | AID 1259249;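 active means mean growth activity at or below -80% and every replicate also at or below -80%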
Hits are given with their value; . = inactive; ! = not confirmed by another sample. The full list was thinned out, with hits kept by preference.

SMILES	C diff HTS
Fc1cccc(CN2C[C@@H]3N[C@H](C2)C3c2ccc(/C=C/c3ccccc3)cc2)c1 (some centres not stated)	-100!
N#C[C@@H]1[C@@H](c2ccccc2-c2ccccc2)[C@@H](CO)N1C(=O)NC1CCCCC1	.
Fc1ccc(-c2ccc(C3[C@@H]4CN(Cc5ccccc5)C[C@H]3N4)cc2)cc1 (some centres not stated)	-94!
Fc1cccc(CN2[C@@H]3CNC[C@H]2C3c2ccc(-c3cccc(F)c3)cc2)c1 (some centres not stated)	-99!
CCC(=O)N1C[C@H](C)[C@H](OC)CN(C)C(=O)c2cc(NC(=O)NC(C)C)ccc2OC[C@@H]1C	.
Fc1ccc(CN2[C@@H]3CNC[C@H]2C3c2ccc(-c3ccccc3)cc2)cc1 (some centres not stated)	.
O=C(C1CCCC1)N1C[C@@H]2N[C@H](C1)C2c1ccc(/C=C/c2ccccc2)cc1 (some centres not stated)	.
c1cc(-c2ccc(C3[C@@H]4CN(Cc5nccs5)C[C@H]3N4)cc2)ccn1 (some centres not stated)	.
Fc1cccc(-c2ccc([C@@H]3[C@@H]4CN(Cc5nccs5)C[C@H]3N4)cc2)c1	.
Fc1ccc(-c2ccc(C3[C@@H]4CN(Cc5cccc(F)c5)C[C@H]3N4)cc2)cc1 (some centres not stated)	-99
C[C@H](CO)N1C[C@H](C)[C@H](CN(C)C(=O)Nc2ccc3c(c2)OCO3)OCCCC[C@H](C)Oc2ccc(NS(=O)(=O)c3ccccc3)cc2C1=O	.
Fc1cccc(CN2[C@@H]3CNC[C@H]2C3c2ccc(-c3ccccc3)cc2)c1 (some centres not stated)	.
Cc1ccc(S(=O)(=O)N(C)C[C@H]2Oc3ccc(NC(=O)CCC(F)(F)F)cc3CC(=O)N([C@H](C)CO)C[C@H]2C)cc1	.
COc1ccccc1CN1C[C@@H]2N[C@H](C1)C2c1ccc(-c2ccccc2)cc1 (some centres not stated)	.
COc1ccc2c3c(n(C)c2c1)[C@@H](CO)N(C(=O)CC1CC1)CC31CN(C(=O)C2CC2)C1	.
O=C(CCCCCCC(=O)Nc1ccc(CO)cc1)NOCc1ccccc1	.
C[C@H]1CCCCO[C@@H](CN(C)Cc2ccncc2)[C@@H](C)CN([C@@H](C)CO)C(=O)c2cc(NS(=O)(=O)c3ccc(F)cc3)ccc2O1	.
CO[C@H]1CC[C@@H]2CCOc3ccc(C#N)cc3C(=O)N(C)C[C@@H](C)C(=O)N(C)C[C@@H]1O2	.
CN1CCN(C(=O)C[C@@H]2C[C@@H]3c4cc(NC(=O)C5CCOCC5)ccc4O[C@@H]3[C@@H](CO)O2)CC1	.
O=C(Nc1cc(F)ccc1F)N1C[C@@H]2[C@H](c3ccccc31)[C@H](CO)N2Cc1cccnc1	.
C(=C\c1ccc(C2[C@@H]3CN(Cc4ccccn4)C[C@H]2N3)cc1)/c1ccccc1 (some centres not stated)	.
CN(C)C(=O)c1cccc(-c2ccc(C3[C@@H]4CN(Cc5ccc6c(c5)OCO6)C[C@H]3N4)cc2)c1 (some centres not stated)	.
CN(C)C(=O)c1cccc(-c2ccc(C3[C@@H]4CN(Cc5cncnc5)C[C@H]3N4)cc2)c1 (some centres not stated)	.
CC(C)CC#Cc1cnc2c(c1)C(=O)N([C@@H](C)CO)C[C@@H](C)[C@H](CN(C)Cc1ccccc1C(=O)O)O2	.
C(=C\c1ccc(C2[C@@H]3CN(Cc4nccs4)C[C@H]2N3)cc1)/c1ccccc1 (some centres not stated)	.
SMILES	C diff HTS
N#Cc1cccc(-c2ccc(C3[C@H]4CNC[C@@H]3N4Cc3cccc(F)c3)cc2)c1 (some centres not stated)	.
COc1ccccc1CN1C[C@@H]2N[C@H](C1)C2c1ccc(/C=C/c2ccccc2)cc1 (some centres not stated)	-90
C[C@@H]1CCCCO[C@@H](CN(C)Cc2ccccc2)[C@@H](C)CN([C@H](C)CO)C(=O)c2cc(NS(C)(=O)=O)ccc2O1	.
Cc1ccc(-c2ccc(C3[C@@H]4CN(Cc5cccnc5)C[C@H]3N4)cc2)cc1 (some centres not stated)	.
COc1cccc(S(=O)(=O)N[C@@H]2C=C[C@H](CC(=O)NCc3ccc(Cl)cc3)O[C@@H]2CO)c1	.
C[C@H](CO)N1C[C@H](C)[C@H](CN(C)C(=O)C2CCOCC2)Oc2ncc(C3=CCCC3)cc2C1=O	.
Cc1ccc(-c2ccc(C3[C@@H]4CN(Cc5cccc(F)c5)C[C@H]3N4)cc2)cc1 (some centres not stated)	-94
